Test results taken from PubChem BioAssay.
The source made the active and inactive calls.

What was measured:
[1] = small molecules captured by biotinylated probe aFSTL3 – biochemical, small-molecule microarray, fluorescence 635/667, stem cell growth factor project, primary screen (AID 1064); conditions: higher = more signal;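 note: measures binding of the biotinylated anti-FSTL3 antibody to printed compounds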
[2] = binders from COS7 lysate, DM2A8 probe, primary screen, torsin A project, cell lysate, small-molecule microarray, fluorescence 635/667 (AID 1065); conditions: higher = more signal, COS7 lysate expressing mutant human TOR1A
[3] = small molecules captured by biotinylated probe aFGF2 – biochemical, small-molecule microarray, fluorescence 635/667, stem cell growth factor project, primary screen (AID 1067); conditions: higher = more signal;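 note: measures binding of biotinylated aFGF2 protein to printed compounds on slides; z-score merges feature fluorescence and signal-to-noise across triplicate slides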
[4] = small molecules captured by biotinylated probe aFGF10 – biochemical, small-molecule microarray, fluorescence 635/667, stem cell growth factor project, primary screen (AID 1071); conditions: higher = more signal;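 note: score merges 667 nm spot intensity and signal to noise from triplicate slides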
[5] = target: Neurogenic locus notch homolog protein 2 (Homo sapiens) (UniProt Q04721); assay: small molecules binding Notch2 protein – biochemical, small-molecule microarray, 635 nm fluorescence, stem cell growth factors, primary screen (AID 1073); conditions: higher = more signal
[6] = target: Pro-neuregulin-1, membrane-bound isoform (Homo sapiens) (UniProt Q02297); assay: small molecules binding neuregulin-1 protein – biochemical, small-molecule microarray, fluorescence 635/667, psychiatric disease protein project, primary screen (AID 1075); conditions: NRG1 binding, 635 nm fluorescence, higher = more signal;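 note: score combines 667 nm spot fluorescence with signal to noise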
[7] = test system: Neuregulin-1 EGF-like domain; assay: small molecules binding NRG1 EGF domain – biochemical, small-molecule microarray, 635 nm fluorescence, primary screen (AID 1081); conditions: higher = more signal;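 note: binding of the protein to compounds printed on small-molecule microarray slides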
[8] = FRG1 expression reporter modulators in myotubes – cell-based, C2C12 myotubes, firefly/Renilla luciferase, luminescence, FRG1 inhibition for FSHD, primary screen (AID 1084); conditions: FRG1 promoter luciferase, higher = more signal, called active from +8 up or from −8 down
[9] = small molecules captured by biotinylated probe aFST – biochemical, small-molecule microarray, fluorescence 635/667, stem cell growth factor project, primary screen (AID 1086); conditions: higher = more signal;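 note: score merges 667 nm fluorescence with signal-to-noise of each printed compound spot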
[10] = binders of probe aHhip on microarray, primary screen, stem cell growth factor project, biochemical, small-molecule microarray, fluorescence 635/667 (AID 1087); conditions: higher = more signal;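 note: score merges spot fluorescence at 667nm with spot signal to noise ratio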

Pro-neuregulin-1, membrane-bound isoform (Homo sapiens), sequence (Q02297 whole entry, looked up, the tested form may be a part, canonical isoform): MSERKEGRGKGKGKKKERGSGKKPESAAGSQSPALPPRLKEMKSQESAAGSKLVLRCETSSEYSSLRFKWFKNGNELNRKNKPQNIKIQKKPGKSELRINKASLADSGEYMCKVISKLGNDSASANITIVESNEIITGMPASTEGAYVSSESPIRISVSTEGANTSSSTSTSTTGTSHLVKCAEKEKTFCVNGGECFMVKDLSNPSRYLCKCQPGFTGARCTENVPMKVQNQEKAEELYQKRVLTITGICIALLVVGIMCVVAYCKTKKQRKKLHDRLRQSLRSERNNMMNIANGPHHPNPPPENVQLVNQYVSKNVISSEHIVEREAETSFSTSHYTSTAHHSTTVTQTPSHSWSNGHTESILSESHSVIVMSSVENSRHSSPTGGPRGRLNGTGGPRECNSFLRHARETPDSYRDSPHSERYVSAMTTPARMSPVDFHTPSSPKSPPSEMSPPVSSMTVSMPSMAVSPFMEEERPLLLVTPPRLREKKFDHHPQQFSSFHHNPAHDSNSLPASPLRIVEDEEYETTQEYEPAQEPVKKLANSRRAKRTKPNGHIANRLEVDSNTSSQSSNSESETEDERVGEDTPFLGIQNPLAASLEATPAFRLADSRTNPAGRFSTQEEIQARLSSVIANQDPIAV
Neurogenic locus notch homolog protein 2 (Homo sapiens), sequence (Q04721 whole entry, looked up, canonical isoform): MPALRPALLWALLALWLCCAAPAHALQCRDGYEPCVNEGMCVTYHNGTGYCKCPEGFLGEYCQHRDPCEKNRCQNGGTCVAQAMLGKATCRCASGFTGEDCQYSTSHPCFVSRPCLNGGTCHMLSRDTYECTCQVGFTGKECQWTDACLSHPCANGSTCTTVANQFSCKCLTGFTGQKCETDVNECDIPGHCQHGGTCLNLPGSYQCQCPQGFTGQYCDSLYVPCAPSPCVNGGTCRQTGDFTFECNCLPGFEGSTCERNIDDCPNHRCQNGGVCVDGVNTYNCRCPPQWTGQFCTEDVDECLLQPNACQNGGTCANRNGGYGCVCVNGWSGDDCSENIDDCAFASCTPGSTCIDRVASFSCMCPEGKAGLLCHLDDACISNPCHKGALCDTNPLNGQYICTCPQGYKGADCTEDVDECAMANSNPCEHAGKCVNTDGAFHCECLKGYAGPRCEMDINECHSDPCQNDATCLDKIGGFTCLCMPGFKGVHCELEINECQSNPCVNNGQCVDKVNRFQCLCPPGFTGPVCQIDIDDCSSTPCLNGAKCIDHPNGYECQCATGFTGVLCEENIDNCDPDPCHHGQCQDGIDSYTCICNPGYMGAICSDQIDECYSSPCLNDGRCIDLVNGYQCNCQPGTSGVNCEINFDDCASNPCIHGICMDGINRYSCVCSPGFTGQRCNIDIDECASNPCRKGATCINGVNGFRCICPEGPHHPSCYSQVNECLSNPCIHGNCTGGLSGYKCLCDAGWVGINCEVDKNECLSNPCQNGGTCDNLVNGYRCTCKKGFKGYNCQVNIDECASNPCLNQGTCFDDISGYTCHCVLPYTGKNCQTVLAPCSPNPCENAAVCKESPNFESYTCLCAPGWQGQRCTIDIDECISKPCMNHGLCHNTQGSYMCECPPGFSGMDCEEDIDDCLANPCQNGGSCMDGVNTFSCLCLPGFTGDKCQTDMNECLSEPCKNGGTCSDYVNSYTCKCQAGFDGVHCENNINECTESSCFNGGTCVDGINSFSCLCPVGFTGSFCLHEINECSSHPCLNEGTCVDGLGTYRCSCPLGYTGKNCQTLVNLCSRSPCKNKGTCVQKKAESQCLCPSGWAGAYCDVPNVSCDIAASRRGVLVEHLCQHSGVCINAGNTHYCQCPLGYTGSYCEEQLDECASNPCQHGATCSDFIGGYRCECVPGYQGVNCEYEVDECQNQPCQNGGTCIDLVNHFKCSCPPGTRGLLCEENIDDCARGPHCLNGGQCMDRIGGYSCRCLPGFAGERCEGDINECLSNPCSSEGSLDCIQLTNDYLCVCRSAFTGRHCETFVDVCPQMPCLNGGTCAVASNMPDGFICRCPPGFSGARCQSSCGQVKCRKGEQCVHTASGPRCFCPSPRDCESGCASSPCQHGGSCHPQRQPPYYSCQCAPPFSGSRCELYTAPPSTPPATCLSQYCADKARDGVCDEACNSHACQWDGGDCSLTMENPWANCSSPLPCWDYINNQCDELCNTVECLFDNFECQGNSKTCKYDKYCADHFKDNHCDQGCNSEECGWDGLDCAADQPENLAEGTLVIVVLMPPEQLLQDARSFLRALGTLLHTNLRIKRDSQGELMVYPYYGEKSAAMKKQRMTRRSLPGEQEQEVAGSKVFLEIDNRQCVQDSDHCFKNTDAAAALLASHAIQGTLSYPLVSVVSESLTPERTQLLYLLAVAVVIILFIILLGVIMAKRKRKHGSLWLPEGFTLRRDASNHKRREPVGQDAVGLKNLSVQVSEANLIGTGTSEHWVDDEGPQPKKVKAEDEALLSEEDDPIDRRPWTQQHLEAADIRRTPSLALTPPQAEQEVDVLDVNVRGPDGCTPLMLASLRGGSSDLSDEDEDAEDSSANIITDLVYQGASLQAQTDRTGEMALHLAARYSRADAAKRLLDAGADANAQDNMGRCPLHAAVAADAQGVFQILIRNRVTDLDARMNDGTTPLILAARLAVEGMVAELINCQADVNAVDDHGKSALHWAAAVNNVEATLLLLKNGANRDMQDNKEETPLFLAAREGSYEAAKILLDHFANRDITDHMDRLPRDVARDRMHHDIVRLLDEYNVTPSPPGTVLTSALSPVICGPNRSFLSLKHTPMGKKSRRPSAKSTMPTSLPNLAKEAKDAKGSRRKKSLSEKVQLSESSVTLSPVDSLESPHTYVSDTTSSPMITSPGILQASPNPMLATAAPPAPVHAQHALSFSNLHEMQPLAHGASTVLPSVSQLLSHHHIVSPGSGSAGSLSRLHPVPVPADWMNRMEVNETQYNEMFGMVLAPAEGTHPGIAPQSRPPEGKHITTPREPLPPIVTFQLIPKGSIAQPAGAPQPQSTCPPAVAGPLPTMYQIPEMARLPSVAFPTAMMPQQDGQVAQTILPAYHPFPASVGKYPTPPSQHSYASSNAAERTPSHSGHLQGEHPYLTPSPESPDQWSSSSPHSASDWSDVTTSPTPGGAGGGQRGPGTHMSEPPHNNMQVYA

Compound | composite z-score [1] | composite z-score [2] | composite z-score [3] | composite z-score [4] | composite z-score [5] | composite z-score [6] | composite z-score [7] | z-score [8] | composite z-score [9] | composite z-score [10]
O=C(O)[C@@H]1[C@@H]2C(=O)N(c3ccccc3)C(=O)[C@@H]2C[C@@H]1Sc1ccccc1 | 0.305 | -0.534 | -0.0833 | 0.105 | -0.0593 | -0.141 | 0.695 | 1.06 (inactive) | -0.377 | 0.0505
CCCCN1CC=CC23O[C@@H]4/C=C\CCCOC(=O)C4[C@H]2C(=O)N(CCO)[C@@H]3C1=O (stereo not given in full) | 0.33 | -1.37 | -0.19 | -0.615 | -0.913 | 0.441 | 1.61 | -0.0657 (inactive) | -1 | -0.271
CC(CO)N1C(=O)[C@]2(C)C3C(=O)OCCC/C=C\[C@H]3OC23C=CCN(c2ccc(Cl)cc2)C(=O)[C@@H]13 (stereo not given in full) | -0.167 | -0.258 | -0.19 | 0.0755 | -0.27 | -0.639 | 1.25 | -0.906 (inactive) | -0.456 | -0.266
CC(C)c1ccc(NN2C(C(O)c3ccc(F)cc3)C=CC3C(=O)N(c4ccccc4)C(=O)C32)cc1 (stereo not given) | -0.26 | 0.25 | 0.187 | 1 | 1.55 | 1.28 | 1.04 | -0.38 (inactive) | 1.25 | -0.118
CCCCCCCCCCC(O)C1C=CC2C(=O)N(c3ccccc3)C(=O)C2N1Nc1ccc(C#N)cc1 (stereo not given) | 0.356 | 0.179 | -0.0262 | 0.696 | 1.18 | 1.73 | 0.98 | 1.05 (inactive) | 0.647 | 0.0626
O=C1OCCC=C[C@H]2OC34C=CCN(c5ccc6ccccc6c5)C(=O)[C@H]3N(CCCO)C(=O)[C@@H]4C12 (stereo not given in full) | 0.796 | -2.38 | -0.258 | -0.736 | -2.08 | -0.962 | -0.948 | -0.0625 (inactive) | -0.723 | -0.134
CS(=O)(=O)CCOC(=O)C1=CC(CCCO)=CC(c2ccc(CN3CCCC3)cc2)N(Cc2sc3ccccc3c2Cl)C=C1C(=O)OCCS(C)(=O)=O (stereo not given) | 0.0681 | 2.14 | 0.198 | 1.3 | 1.62 | 2.16 | 1.22 | 0.168 (inactive) | 0.888 | 0.0053
COCCCNC(=O)[C@@H]1c2ccccc2C(=O)N(C(C)C)[C@H]1c1ccc(CO)cc1 | 0.312 | 0.355 | -0.051 | -0.373 | 0.0446 | 0.576 | 0.763 | -0.215 (inactive) | 0.0241 | -0.249
CCOC(=O)C[C@H]1[C@H](OC(=O)c2cc3ccccc3oc2=O)[C@@H](NC(=O)CC(C)C)c2cc(OCCCO)ccc2N1C(=O)c1ccc2ccccc2n1 | -0.444 | 0.304 | -0.132 | 0.945 | 1.09 | 0.594 | 1.1 | 0.159 (inactive) | 0.252 | -0.199
CCCC1(C(=O)OC)C=C2C(=C(C)C(=O)C2C)CN1 (stereo not given) | 0.948 | -0.313 | -0.0296 | -0.0572 | -0.326 | -0.74 | 0.188 | 3.02 (inactive) | 0.454 | -0.0645
CCOC(=O)C[C@H]1[C@H](OC(=O)c2ccc(C(=O)c3ccccc3)cc2)[C@@H](NC(=O)c2ccc(-c3ccccc3)cc2)c2cc(OCCCO)ccc2N1C(=O)Cc1ccc(OC)cc1 | -0.258 | -0.0676 | -0.0364 | 0.034 | 0.618 | 0.486 | -0.228 | -0.111 (inactive) | 0.765 | 0.0976
O=C1C[C@]2(c3ccc([N+](=O)[O-])cc3)C(=O)N(C3CC3)c3cc(CO)ccc3[C@H]2N1CC12CC3CC(CC(C3)C1)C2 | -0.224 | -0.622 | -0.0825 | -0.0253 | -0.562 | -0.0609 | -0.5 | -0.0608 (inactive) | 0.0196 | -0.258
COCCOC(=O)N1C(=O)[C@@]2(c3cc(C#CC4=CCCCC4)ccc31)[C@H](c1ccccc1OCCO)N1[C@H](c3ccccc3)[C@H](c3ccccc3)OC(=O)[C@H]1[C@@H]2C(=O)N1CCN(c2ncccn2)CC1 | -0.463 | 0.434 | -0.0536 | 0.538 | 1.07 | 0.373 | 1.13 | -0.624 (inactive) | 0.469 | -0.321
C=C(/C(=C/C[C@H](OC(C)=O)c1ccc(CO)o1)c1cnc2ccccc2c1)C(C)C | -0.519 | 1.01 | 0.0122 | 1.01 | 1.5 | 1.68 | 1.04 | 0.938 (inactive) | 0.846 | -0.0296
N[C@@H](Cc1ccccc1)C(=O)NCc1cn(Cc2ccccc2)nn1 | 0.231 | 0.595 | -0.0465 | 0.157 | 0.108 | -0.191 | 1.04 | 0.46 (inactive) | 0.145 | -0.0296
COc1cc(NN2C(C(O)c3ccc(N(C)C)cc3)C=CC3C(=O)N(c4ccccc4)C(=O)C32)cc(OC)c1OC (stereo not given) | 0.817 | 0.0214 | 0.107 | 0.396 | 1.18 | 0.465 | 1.13 | 1.44 (inactive) | 0.588 | -0.0618
CCOC(=O)C[C@H]1[C@H](OC(=O)c2ccccc2-c2ccccc2)[C@@H](NC(=O)c2ccc3ccccc3c2)c2cc(OCCCO)ccc2N1C(=O)c1ccccc1 | -0.421 | 0.483 | -0.0277 | 1.03 | 0.299 | 0.12 | 0.965 | -0.201 (inactive) | 0.0603 | 0.0373
COCCCNC(=O)[C@@]1(CCC(=O)OC(C)(C)C)N=C(c2ccc(OCCCO)cc2)O[C@H]1c1ccccc1N=[N+]=[N-] | 0.913 | 1.5 | 0.0999 | 1.14 | 1.41 | 1.9 | 1.4 | 2.62 (inactive) | 1.03 | 0.0053
C=CC[C@@H](OC(=O)Nc1ccc(OC)cc1)c1ccc(O)c(F)c1 | 0.93 | 0.141 | -0.141 | -0.97 | -1.43 | 0.952 | 1.13 | 6.36 (inactive) | -0.535 | -0.216
CC(C)=C1C(=O)C(c2ccccc2)=C2CN3C(=O)N(CCc4ccccc4)C(=O)[C@]3(Cc3ccc(C(F)(F)F)cc3)[C@H]21 | 1.11 | -0.192 | 0.0977 | -0.122 | 0.816 | 0.757 | 0.844 | 0.845 (inactive) | 0.693 | 0.281
CCCN1C(=O)[C@]2(Cc3ccccc31)N=C(c1ccc(OCCCO)cc1)O[C@@H]2c1ccccc1 | 0.552 | 0.176 | 0.0732 | -0.139 | 0.118 | 1.3 | 1.23 | -1.9 (inactive) | 0.311 | 0.22
CCCC[C@@H](O)C1=C(COc2ccccc2)C[C@H]2C(=O)N(Cc3ccccc3)C(=O)[C@H]2[C@H]1CO | -0.123 | 0.195 | -0.147 | 0.479 | 0.339 | 1.01 | 0.426 | -0.791 (inactive) | -0.0226 | -0.449
